Targets with a hit are over-represented here; the source holds about 7,900 in all. About 0.6% of all pairs of compound and target were hits. Values without a mark were called inactive.
Tests used:
Assay in all cases: log2 fold change, soluble protein after heating vs DMSO (PISA); higher = thermal stabilisation; K562 cells, 10 uM, 30 min; active = over 0.2 and 3.5 SD of the protein, either way, in both replicates (recomputed)
[1] = compound: NC(=O)Nc1cc(-c2cccc(F)c2)sc1C(=O)N[C@H]1CCCNC1
Procedure, shortened: (§1)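 K562 cells at 2×10^6 cells/mL were treated for 30 min with 10 μM compound, and aliquots were heated for 3 min over 48°C-58°C before pooling. Extraction used PBS with 0.5% NP-40 at 4°C, and soluble protein was the supernatant after 21,000xg for 90 min, measured by TMTpro 16plex LC-MS/MS with channel sums equalised. Thermal stability values, relative to control samples and from duplicates, are log2 fold changes.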

[2] = compound: NC(=O)c1cnc(N[C@@H]2CCCC[C@@H]2N)nc1Nc1cccc(-n2nccn2)c1
Procedure, shortened: as §1

[3] = compound: NC1(c2ccc(-c3nc4ccn5c(=O)[nH]nc5c4cc3-c3ccccc3)cc2)CCC1
Procedure, shortened: as §1

[4] = compound: NCC(=O)Nc1ccc(-n2nc(C(F)(F)F)cc2-c2ccc3c(ccc4ccccc43)c2)cc1
Procedure, shortened: as §1

[5] = compound: Nc1ccccc1NC(=O)c1ccc(CNC(=O)OCc2cccnc2)cc1 [entinostat]
Procedure, shortened: as §1

[6] = compound: O=C(CCCCCCNC(=O)c1cnc(N(c2ccccc2)c2ccccc2Cl)nc1)NO [citarinostat]
Procedure, shortened: as §1

[7] = compound: O=C(O)c1ccc2c(c1)nc(Nc1cccc(Cl)c1)c1ccncc12 [silmitasertib]
Procedure, shortened: as §1

[8] = compound: O=C1NC(=O)C(c2cnc3ccccn23)=C1c1cn2c3c(cc(F)cc13)CN(C(=O)N1CCCCC1)CC2
Procedure, shortened: as §1

[9] = compound: c1cc(OCCN2CCCCC2)cc(-c2n[nH]c3ccc(-c4nnc[nH]4)cc23)c1
Procedure, shortened: as §1

[10] = compound: c1cn2cc(-c3ccc4cn[nH]c4c3)nc(Nc3ccc(N4CCOCC4)cc3)c2n1 [entospletinib]
Procedure, shortened: as §1

[11] = compound: O=C(CCCCCCC(=O)Nc1ccccc1)NO [vorinostat]
Procedure, shortened: as §1

Sequence of UniProt Q96H55 (Q96H55 whole entry, looked up): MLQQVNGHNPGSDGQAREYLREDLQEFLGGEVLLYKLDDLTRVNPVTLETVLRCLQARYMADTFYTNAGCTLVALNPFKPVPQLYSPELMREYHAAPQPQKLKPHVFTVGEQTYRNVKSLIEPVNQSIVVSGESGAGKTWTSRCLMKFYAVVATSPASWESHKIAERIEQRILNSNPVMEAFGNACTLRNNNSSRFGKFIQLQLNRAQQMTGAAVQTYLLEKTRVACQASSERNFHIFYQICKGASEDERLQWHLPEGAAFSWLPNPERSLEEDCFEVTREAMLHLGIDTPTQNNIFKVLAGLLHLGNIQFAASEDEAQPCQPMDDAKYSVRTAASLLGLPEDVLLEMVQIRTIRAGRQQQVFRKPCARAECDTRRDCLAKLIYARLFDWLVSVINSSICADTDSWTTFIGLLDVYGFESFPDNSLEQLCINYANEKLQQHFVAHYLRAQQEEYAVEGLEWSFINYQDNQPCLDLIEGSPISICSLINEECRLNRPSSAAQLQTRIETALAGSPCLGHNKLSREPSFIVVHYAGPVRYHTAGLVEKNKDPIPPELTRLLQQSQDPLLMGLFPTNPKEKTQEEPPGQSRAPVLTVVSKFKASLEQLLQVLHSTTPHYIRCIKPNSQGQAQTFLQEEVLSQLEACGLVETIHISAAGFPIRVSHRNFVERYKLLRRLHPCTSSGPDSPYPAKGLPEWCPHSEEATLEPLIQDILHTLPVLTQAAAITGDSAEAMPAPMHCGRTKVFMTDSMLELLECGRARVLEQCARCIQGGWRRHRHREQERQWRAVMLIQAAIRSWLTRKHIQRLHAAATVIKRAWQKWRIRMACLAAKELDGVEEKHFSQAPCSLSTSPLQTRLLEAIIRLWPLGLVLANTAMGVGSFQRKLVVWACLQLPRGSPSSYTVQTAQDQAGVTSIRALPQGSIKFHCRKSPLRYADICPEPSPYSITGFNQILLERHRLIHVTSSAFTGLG
Sequence of UniProt Q15746 (Q15746 whole entry, looked up): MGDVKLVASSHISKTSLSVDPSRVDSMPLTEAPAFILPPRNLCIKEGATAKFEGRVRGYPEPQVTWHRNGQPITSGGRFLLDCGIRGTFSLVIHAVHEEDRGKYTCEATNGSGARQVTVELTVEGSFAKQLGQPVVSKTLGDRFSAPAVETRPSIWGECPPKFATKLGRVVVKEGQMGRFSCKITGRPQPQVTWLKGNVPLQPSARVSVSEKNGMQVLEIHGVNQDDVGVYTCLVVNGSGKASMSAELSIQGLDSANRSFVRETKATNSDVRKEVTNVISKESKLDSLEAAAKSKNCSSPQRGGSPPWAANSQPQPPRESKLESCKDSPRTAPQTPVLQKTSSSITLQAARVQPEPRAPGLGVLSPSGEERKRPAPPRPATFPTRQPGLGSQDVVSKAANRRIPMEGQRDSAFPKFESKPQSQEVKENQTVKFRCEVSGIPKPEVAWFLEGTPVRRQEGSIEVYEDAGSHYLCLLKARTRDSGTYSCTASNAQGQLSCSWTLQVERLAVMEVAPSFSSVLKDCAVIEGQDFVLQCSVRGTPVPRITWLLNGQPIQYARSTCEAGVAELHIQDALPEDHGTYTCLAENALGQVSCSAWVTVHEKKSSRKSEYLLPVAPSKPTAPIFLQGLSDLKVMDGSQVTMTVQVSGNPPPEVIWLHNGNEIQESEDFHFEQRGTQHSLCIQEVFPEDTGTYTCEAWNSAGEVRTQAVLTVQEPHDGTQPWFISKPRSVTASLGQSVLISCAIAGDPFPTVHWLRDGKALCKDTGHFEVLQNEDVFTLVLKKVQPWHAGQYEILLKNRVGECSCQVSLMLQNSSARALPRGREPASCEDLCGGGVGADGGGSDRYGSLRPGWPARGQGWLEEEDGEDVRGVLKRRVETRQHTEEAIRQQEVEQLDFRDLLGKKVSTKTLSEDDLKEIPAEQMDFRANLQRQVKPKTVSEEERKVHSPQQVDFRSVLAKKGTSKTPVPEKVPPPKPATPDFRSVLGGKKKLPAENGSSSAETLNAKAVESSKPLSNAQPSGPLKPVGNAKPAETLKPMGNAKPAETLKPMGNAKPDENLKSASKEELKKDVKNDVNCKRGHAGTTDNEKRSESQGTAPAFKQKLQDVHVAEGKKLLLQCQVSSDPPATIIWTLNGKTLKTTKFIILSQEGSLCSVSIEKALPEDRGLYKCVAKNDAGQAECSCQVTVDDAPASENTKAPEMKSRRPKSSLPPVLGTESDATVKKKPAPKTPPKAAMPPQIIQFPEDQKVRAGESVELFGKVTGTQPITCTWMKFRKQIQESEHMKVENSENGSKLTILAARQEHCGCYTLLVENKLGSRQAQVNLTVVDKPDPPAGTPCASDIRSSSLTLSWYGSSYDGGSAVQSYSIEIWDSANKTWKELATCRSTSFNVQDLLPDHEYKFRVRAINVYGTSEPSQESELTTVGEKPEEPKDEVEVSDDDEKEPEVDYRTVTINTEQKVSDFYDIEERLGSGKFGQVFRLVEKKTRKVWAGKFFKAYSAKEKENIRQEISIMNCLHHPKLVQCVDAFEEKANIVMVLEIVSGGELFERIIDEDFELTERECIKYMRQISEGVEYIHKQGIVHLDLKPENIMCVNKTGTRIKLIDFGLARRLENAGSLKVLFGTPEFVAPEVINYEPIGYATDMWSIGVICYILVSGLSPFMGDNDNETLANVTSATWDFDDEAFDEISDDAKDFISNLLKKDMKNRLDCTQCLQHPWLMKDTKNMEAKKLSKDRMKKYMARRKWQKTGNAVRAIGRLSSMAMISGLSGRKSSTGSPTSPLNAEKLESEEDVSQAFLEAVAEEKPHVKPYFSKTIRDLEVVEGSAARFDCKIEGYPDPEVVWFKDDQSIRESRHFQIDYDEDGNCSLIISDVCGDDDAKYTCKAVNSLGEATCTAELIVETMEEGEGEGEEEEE
Sequence of UniProt P48645 (P48645 whole entry, looked up): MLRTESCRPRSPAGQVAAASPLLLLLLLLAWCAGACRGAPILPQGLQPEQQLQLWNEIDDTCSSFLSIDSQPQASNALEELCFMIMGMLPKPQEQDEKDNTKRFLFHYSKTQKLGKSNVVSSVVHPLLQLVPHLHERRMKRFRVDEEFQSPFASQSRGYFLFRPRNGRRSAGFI
Sequence of UniProt Q86UD1 (Q86UD1 whole entry, looked up): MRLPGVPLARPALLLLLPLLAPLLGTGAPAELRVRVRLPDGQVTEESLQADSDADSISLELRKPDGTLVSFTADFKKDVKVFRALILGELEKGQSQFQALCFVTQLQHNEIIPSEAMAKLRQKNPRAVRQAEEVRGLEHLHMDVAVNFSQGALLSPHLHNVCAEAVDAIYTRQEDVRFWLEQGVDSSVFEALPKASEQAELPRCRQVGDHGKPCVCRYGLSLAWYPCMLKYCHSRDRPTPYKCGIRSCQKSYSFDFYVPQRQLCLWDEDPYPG
Sequence of UniProt Q9BVC4 (Q9BVC4 whole entry, looked up): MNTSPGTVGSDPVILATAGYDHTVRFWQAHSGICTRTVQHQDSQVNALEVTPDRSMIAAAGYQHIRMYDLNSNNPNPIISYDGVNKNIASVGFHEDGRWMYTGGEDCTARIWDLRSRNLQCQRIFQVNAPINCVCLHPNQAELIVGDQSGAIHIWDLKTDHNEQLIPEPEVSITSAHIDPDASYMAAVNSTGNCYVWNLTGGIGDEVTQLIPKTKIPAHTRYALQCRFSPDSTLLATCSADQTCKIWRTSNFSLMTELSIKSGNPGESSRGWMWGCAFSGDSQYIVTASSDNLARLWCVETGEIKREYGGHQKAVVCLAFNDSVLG
Sequence of UniProt O75052 (O75052 whole entry, looked up): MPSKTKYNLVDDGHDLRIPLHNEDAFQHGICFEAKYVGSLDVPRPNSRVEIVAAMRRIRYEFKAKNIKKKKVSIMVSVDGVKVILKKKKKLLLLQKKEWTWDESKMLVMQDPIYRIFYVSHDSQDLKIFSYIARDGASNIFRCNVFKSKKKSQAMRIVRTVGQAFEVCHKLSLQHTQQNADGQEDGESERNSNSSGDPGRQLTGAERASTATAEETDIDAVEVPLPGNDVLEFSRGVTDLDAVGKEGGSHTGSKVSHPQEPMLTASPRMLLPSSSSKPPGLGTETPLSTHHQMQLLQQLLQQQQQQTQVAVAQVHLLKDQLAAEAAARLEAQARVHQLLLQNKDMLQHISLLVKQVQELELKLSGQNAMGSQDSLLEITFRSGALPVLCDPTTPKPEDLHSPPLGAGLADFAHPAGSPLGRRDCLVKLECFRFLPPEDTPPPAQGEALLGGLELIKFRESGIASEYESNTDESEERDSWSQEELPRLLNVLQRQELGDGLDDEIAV
Sequence of UniProt Q9HCD5 (Q9HCD5 whole entry, looked up): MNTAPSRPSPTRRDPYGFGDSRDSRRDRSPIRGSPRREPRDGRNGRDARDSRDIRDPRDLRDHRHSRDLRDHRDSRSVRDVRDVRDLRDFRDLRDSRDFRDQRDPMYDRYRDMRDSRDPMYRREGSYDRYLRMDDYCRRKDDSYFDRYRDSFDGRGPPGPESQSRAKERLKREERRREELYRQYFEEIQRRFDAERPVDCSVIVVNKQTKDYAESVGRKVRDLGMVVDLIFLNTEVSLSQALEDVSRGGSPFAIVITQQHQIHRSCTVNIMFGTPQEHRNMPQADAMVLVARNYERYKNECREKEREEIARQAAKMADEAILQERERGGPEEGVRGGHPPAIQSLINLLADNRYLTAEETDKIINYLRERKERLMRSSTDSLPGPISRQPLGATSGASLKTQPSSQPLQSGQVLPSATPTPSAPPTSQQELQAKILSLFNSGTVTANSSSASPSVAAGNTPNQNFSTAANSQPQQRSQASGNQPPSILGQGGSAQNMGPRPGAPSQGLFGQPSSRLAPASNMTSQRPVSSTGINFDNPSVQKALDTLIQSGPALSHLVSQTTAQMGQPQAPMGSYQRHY
Sequence of UniProt Q70IA6 (Q70IA6 whole entry, looked up): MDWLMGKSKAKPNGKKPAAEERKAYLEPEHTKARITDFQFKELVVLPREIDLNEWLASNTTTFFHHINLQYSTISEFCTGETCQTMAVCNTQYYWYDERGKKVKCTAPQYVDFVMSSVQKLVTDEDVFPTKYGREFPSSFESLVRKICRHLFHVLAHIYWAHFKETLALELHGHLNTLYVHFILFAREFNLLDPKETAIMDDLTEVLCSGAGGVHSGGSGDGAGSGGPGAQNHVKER

| Target | log2 fold change [1] | log2 fold change [2] | log2 fold change [3] | log2 fold change [4] | log2 fold change [5] | log2 fold change [6] | log2 fold change [7] | log2 fold change [8] | log2 fold change [9] | log2 fold change [10] | log2 fold change [11] |
| --- | --- | --- | --- | --- | --- | --- | --- | --- | --- | --- | --- |
| MLST8 (UniProt Q9BVC4) | 0.064 | -0.201 | -0.182 | -0.082 | 0.127 | 0.043 | 0.105 | -0.03 | -0.025 | -0.06 | – |
| PAFAH2 (UniProt Q99487) | 0.079 | -0.194 | – | 0.04 | 0.075 | – | – | – | – | – | – |
| NTMT1 (UniProt Q9BV86) | -0.035 | 0.027 | 0.077 | -0.002 | 0.024 | -0.069 | -0.028 | -0.029 | – | 0.118 | -0.089 |
| MON2 isoform 5 (UniProt Q7Z3U7) | -0.023 | 0.012 | -0.107 | -0.038 | -0.003 | 0.056 | 0.021 | -0.006 | -0.003 | 0.014 | 0.097 |
| MT-ATP6 (UniProt P00846) | -0.003 | -0.007 | 0.197 | 0.081 | -0.018 | 0.097 | -0.005 | 0.037 | -0.04 | 0.029 | -0.007 |
| MTFR1L (UniProt Q9H019) | -0.069 | -0.079 | – | -0.005 | 0.069 | – | – | -0.014 | – | – | 0.356 |
| NARS2 (UniProt Q96I59) | -0.05 | 0.057 | -0.142 | -0.02 | 0.012 | 0.043 | -0.04 | -0.064 | -0.026 | -0.01 | 0 |
| ORC3 (UniProt Q9UBD5) | – | 0.067 | – | – | – | 0.032 | – | – | -0.195 | -0.144 | – |
| NKAP (UniProt Q8N5F7) | – | -0.043 | 0.027 | -0.028 | – | 0.099 | -0.132 | 0.111 | -0.144 | -0.144 | 0.019 |
| MON1A (UniProt Q86VX9) | 0.016 | – | 0.001 | – | -0.005 | 0.161 | -0.157 | -0.013 | -0.275 | 0.041 | 0.017 |
| NKTR (UniProt P30414) | – | – | 0.074 | – | – | – | -0.023 | – | – | – | – |
| NUDT6 (UniProt P53370) | – | – | 0.149 | 0.298 | – | 0.164 | -0.517 (active) | -0.097 | -0.385 | 0.127 | – |
| MSANTD2 (UniProt Q6P1R3) | -0.041 | – | – | -0.065 | -0.184 | -0.124 | – | 0.004 | 0.16 | -0.364 | – |
| MYSM1 (UniProt Q5VVJ2) | -0.205 | – | – | – | 0.237 | 0.564 | – | – | 0.174 | 0.141 | – |
| MT-ND2 (UniProt P03891) | – | 0.146 | -0.128 | 0.036 | – | – | -0.01 | – | – | – | 0.036 |
| OSBPL2 (UniProt Q9H1P3) | – | – | -0.443 | – | – | – | 0.148 | – | – | – | – |
| NMU (UniProt P48645) | – | -0.023 | – | 0.132 | – | 0.043 | – | 0.144 | -0.08 | 0.078 | 0.041 |
| MRM2 (UniProt Q9UI43) | – | -0.202 | – | -0.211 | – | – | – | – | – | – | – |
| PACRGL (UniProt Q8N7B6) | 0.055 | – | – | – | -0.116 | – | – | – | – | – | – |
| NAP1L1 (UniProt B7Z9C2) | – | -0.124 | 0.028 | 0.064 | – | 0.068 | 0.001 | – | 0.179 | -0.081 | 0.23 |
| OVCA2 (UniProt Q8WZ82) | – | -0.067 | 0.03 | – | – | -0.085 | 0.206 | – | 0.08 | -0.031 | 0.08 |
| NELFCD (UniProt Q8IXH7) | – | -0.005 | – | -0.321 | – | – | – | -0.12 | – | – | 0.234 |
| NEU3 isoform 2 (UniProt Q9UQ49) | 0.112 | – | – | – | -0.071 | – | – | – | – | – | – |

| Target | log2 fold change [1] | log2 fold change [2] | log2 fold change [3] | log2 fold change [4] | log2 fold change [5] | log2 fold change [6] | log2 fold change [7] | log2 fold change [8] | log2 fold change [9] | log2 fold change [10] | log2 fold change [11] |
| --- | --- | --- | --- | --- | --- | --- | --- | --- | --- | --- | --- |
| MYO19 (UniProt Q96H55) | – | -0.112 | – | 0.051 | – | – | – | 0.232 | – | – | 0.029 |
| MOB2 isoform 3 (UniProt Q70IA6) | – | – | -0.251 | – | – | – | 0.062 | -0.368 | – | – | 0.044 |
| NCOA5 (UniProt Q9HCD5) | -0.101 | – | – | – | -0.011 | – | – | – | – | – | 0.023 |
| NA (UniProt B2RBV5) | 0.06 | – | -0.055 | – | 0.029 | 0.12 | 0.056 | -0.001 | -0.014 | -0.058 | 0.045 |
| OXR1 isoform 2 (UniProt Q8N573) | – | 0.054 | – | -0.046 | – | 0.013 | – | -0.096 | -0.053 | 0.004 | 0.01 |
| NASP isoform 2 (UniProt P49321) | – | – | 0.24 | – | – | – | -0.475 | – | – | – | – |
| NRGN (UniProt Q92686) | – | 0.144 | – | – | – | – | – | -0.215 | – | – | -0.231 |
| NA, A0A494C071 | – | -0.484 | -0.407 | -0.153 | – | 0.023 | 0.212 | -0.022 | -0.086 | -0.105 | 0 |
| OGFOD2 (UniProt Q6N063) | – | 0.005 | -0.151 | -0.012 | – | 0.036 | 0.097 | -0.073 | -0.012 | -0.003 | -0.313 |
| NDUFA7 (UniProt M0R0N0) | -0.307 | – | – | -0.344 | -0.063 | – | – | – | – | – | – |
| MYLK (UniProt Q15746) | -0.063 | – | -0.064 | -0.21 | -0.081 | -0.089 | 0.175 | – | 0.204 | -0.041 | -0.059 |
| MMADHC (UniProt Q9H3L0) | – | 0.035 | 0.014 | 0.057 | – | 0.141 | 0.031 | – | 0.031 | 0.158 | 0.157 |
| P4HA2 (UniProt O15460) | -0.034 | – | -0.129 | 0.063 | -0.104 | -0.019 | 0.025 | 0.201 | -0.021 | 0.021 | -0.047 |
| MOB3B (UniProt Q86TA1) | – | -0.082 | -0.288 | -0.021 | – | – | -0.023 | – | – | – | -0.049 |
| NA, A0A1W2PSA9 | – | 0.004 | – | – | – | – | – | – | – | – | -0.364 |
| MLH1 (UniProt P40692) | – | 0.058 | -0.102 | – | – | – | -0.017 | -0.098 | – | – | -0.042 |
| OAF (UniProt Q86UD1) | -0.089 | – | -0.188 | – | -0.029 | – | 0.019 | – | – | – | – |
| NOS1AP (UniProt O75052) | – | – | -0.27 | -0.302 | – | -0.225 | 0.312 | -0.186 | 0.59 | -0.337 | – |
| NUDT7 (UniProt P0C024) | 0.01 | – | – | – | -0.05 | – | – | 0.12 | – | – | 0.286 |
| NA, A0A2R8Y3M9 | -0.104 | -0.17 | – | – | -0.011 | – | – | – | – | – | 0.372 |
| OSBPL3 (UniProt Q9H4L5) | -0.079 | -0.43 | – | 0.106 | 0.077 | -0.077 | – | 0.307 | -0.072 | 0.171 | – |
| NA (UniProt J3KR12) | – | – | -0.292 | – | – | – | -0.108 | 0.427 | – | – | – |
| MORC2 (UniProt Q9Y6X9) | – | -0.193 | -0.118 | – | – | – | -0.066 | -0.151 | – | – | – |

Reference: the supplement of paper PMC10849652
